D2 PAM-1: HTS Assay for Positive Allosteric Modulators of the Human D2 Dopamine Receptor: Primary Screen for Potentiators | D(2) dopamine receptor (Homo sapiens), P14416 | HEK293 T-REx D2, calcium flux, EC20 dopamine potentiation | potentiation, % at 10 µM | actives 0.34% (n = 340,000);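 active = potentiation over 3 SD above the plate norm, cut at about 30% in these data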; note: 0% is about no effect
Target sequence (P14416 whole entry, looked up): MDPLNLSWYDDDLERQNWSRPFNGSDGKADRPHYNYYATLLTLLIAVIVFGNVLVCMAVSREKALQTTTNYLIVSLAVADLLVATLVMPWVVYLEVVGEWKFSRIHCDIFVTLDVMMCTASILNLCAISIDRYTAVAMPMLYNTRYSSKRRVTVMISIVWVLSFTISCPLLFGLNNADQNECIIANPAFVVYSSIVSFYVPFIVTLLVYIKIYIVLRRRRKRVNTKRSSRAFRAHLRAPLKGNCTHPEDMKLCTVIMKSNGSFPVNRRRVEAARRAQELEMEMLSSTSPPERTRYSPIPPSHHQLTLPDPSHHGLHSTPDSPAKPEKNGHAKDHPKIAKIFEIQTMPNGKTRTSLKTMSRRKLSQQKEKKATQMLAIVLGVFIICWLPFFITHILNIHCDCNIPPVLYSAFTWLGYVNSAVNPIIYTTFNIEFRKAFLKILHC
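Using a no-wash calcium dye in inducible, force-coupled HEK293 Trex cells expressing D2, we tracked fluorescence each second for 180 s after compound, then for 180 s after EC20 dopamine to detect augmented signalling.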
D2 PAM-2: Beta-Arrestin HTS for Positive Allosteric Modulators of the Human D2 Dopamine Receptor: Potentiators; D(2) dopamine receptor (Homo sapiens), P14416; DiscoveRx D2 beta-arrestin cells, luminescence, 90 min; 100% = 57 uM dopamine signal; potentiation, % (concentration not given with the values); actives 0.23% (n = 360,000); AID 624464, 2012; in the data active = potentiation above about 50%; inconclusive = mostly about 30% to 49%
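PathHunter D2 cells, attached overnight at 37 deg C, received compound in DMSO plus dopamine at EC20 (50 nM final) for 90 min at 37 deg C. Beta-arrestin recruitment was read as luminescence after 1 h with detection reagent at ambient temperature.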
D2 ag-1: Beta-Arrestin HTS for Positive Allosteric Modulators of the Human D2 Dopamine Receptor: Agonists; D(2) dopamine receptor (Homo sapiens), P14416; DiscoveRx PathHunter D2 beta-arrestin, luminescence, 90 min; 100% = 57 uM dopamine signal; activation, % (concentration not given with the values); actives 0.084% (n = 360,000); in the data active = activation above about 40%; inconclusive = between about 15% and that limit
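Agonist mode: compounds alone added to overnight-plated D2 PathHunter cells for 90 min at 37 C, with 57 uM final dopamine (EC100) defining full response. Beta-arrestin recruitment detected by chemiluminescent reagent, read after 1 h at ambient temperature.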
D2 antagonist: HTS Assay for Allosteric Antagonists of the Human D2 Dopamine Receptor: Primary Screen for Antagonists. AID 485344, 2010. actives 2% (n = 340,000). HEK293 TREx D2 cells, calcium flux, dopamine EC80. D(2) dopamine receptor (Homo sapiens), P14416. inhibition, % at 10 µM; in the data active = inhibition above about 30%; inactive = below that, where a call was filed; note: 0% is about no effect
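Tetracycline-induced HEK293 TREx cells expressing D2 receptor forced-coupled to calcium signalling, loaded with no-wash calcium dye. Compounds added and calcium flux read 180 s, then dopamine added at EC80 and read a further 180 s.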
D2 ag-2: HTS Assay for Allosteric Agonists of the Human D2 Dopamine Receptor: Primary Screen for Agonists. D(2) dopamine receptor (Homo sapiens), P14416. HEK293 T-REx D2 cells, calcium flux agonist mode. activation, % at 2 µM. actives 0.53% (n = 340,000);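 active = activation over 3 SD above normal in the single-dose calcium agonist read, cut at about 30% in these data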; note: 0% is about no effect
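Tetracycline-induced HEK293 Trex cells with D2 receptor force-coupled to calcium signaling, plated overnight at 30 C and loaded with no-wash calcium dye. Calcium flux read kinetically for 180 s after compound addition; responses flag agonists.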
* = called active by the depositor; ? = inconclusive; . = no result given. Sampled rows, rich in hits. Any-hit rate of the full collection: about 2.4%.

SMILES | D2 PAM-1 | D2 PAM-2 | D2 ag-1 | D2 antagonist | D2 ag-2
CCOC(=O)N1CCC(NCCNC(=O)c2cccc(F)c2)CC1 | -23.7 | -20.7 | -1.7 | 60.3* | 5.7
Cc1cc(OCCCCCN2CCCC2)ccc1Cl | -16.6 | -4.5 | -7.5 | 58.8* | 1.2
O=S(=O)(NCCc1ccc(F)cc1)c1cc(C(F)(F)F)ccc1Br | . | . | -0.9 | . | .
O=C(c1cc(F)cc(F)c1)N1CCC(c2nc(-c3ccc(S(=O)(=O)N4CCCC4)cc3)no2)CC1 | 0.9 | . | . | . | -0.6
Cn1c(CS(=O)Cc2c(Cl)cccc2Cl)nnc1SCc1ccc(Cl)cc1 (stereo unspecified) | 11.1 | -9.6 | 0.1 | 31.0* | -1.3
CCN(CC)S(=O)(=O)c1ccc(Cl)c(C(=O)NC2CCN(Cc3ccccc3)CC2)c1 | -19.9 | -33.9 | -1.2 | 25.5 | 0.0
CCOC(=O)c1sc(NC(=O)Nc2ccc(Cl)cc2)cc1C | 2.5 | 2.2 | 4.3 | 38.0* | .
CC(OC(=O)/C=C/c1cccs1)C(=O)NC1CCCCC1C (stereo unspecified) | 9.4 | 3.6 | -2.5 | 8.0 | -0.2
Cc1ccc(C(=O)Nc2cccc(C(=O)N/N=C/c3ccc(F)cc3)c2)cc1 | -23.5 | -15.4 | 2.2 | 31.3* | -1.5
O=C(N/N=C/c1cc(Br)cs1)c1c[nH]c2ccccc12 | 4.5 | -14.1 | -10.6 | 2.3 | 0.4
CC(C)C(=O)Nc1nnc(S(=O)(=O)N2CCCCCC2)s1 | -0.3 | -5.9 | -5.4 | -0.5 | 0.8
COC(=O)c1ccc(C(=O)OC)c(NC(=O)CN2CCN(c3ccccc3)CC2)c1 | 7.4 | -15.7 | -2.6 | -34.7 | 0.0
COc1ccc(NC(=O)c2ccco2)cc1NC(=O)c1cccc(C)c1OC | . | . | . | . | -1.1
c1ccc(N=C(c2cccs2)N2CCOCC2)cc1 | -14.3 | -18.3 | -16.5 | 31.8* | 0.5
Clc1cccc(OCCCN2CCCC2)c1Cl | -22.9 | -13.7 | -4.8 | 51.6* | 0.4
CC(=O)c1c(C)[nH]c(C(=O)CSc2nnc(-c3ccco3)o2)c1C | 8.0 | -2.7 | 3.0 | -10.2 | 0.1
CCc1ccccc1-n1c2c(cc(-c3nc(-c4ccc(Cl)cc4)cs3)c1=O)C(=O)CC(C)(C)C2 | -4.4 | . | . | . | 0.3
CCOc1ccc(C(C)NC(=S)NC2CCCCC2)cc1 (stereo unspecified) | . | 14.5 | 1.3 | . | .
CCOc1ccc(C(=O)NCc2ccncc2)cc1OCC | -24.1 | -41.4 | -1.1 | 34.4* | 0.6
CN(C(=O)c1ccncc1)c1nnc(-c2ccccn2)s1 | -2.2 | 8.5 | 2.1 | 34.7* | 0.6
COc1cc(/C=C(\C#N)c2nc3ccccc3[nH]2)cc(OC)c1O | -2.2 | 4.9 | 12.4 | 9.0 | 35.6*
Cc1cccc(NC(=O)C2CCCN(c3nnc(-n4c(C)ccc4C)s3)C2)c1C (stereo unspecified) | . | . | . | . | -1.2
COc1ccc(C(C(=O)NCC2CCCO2)N(C(=O)CNC(=O)c2ccco2)c2ccc(C)c(C)c2)cc1OC (stereo unspecified) | -9.9 | -6.3 | -3.0 | 12.0 | -0.2
CCOc1ccccc1CNC(=O)c1cn(-c2ccc(OC)cc2)c(=O)c2ccccc12 | 7.8 | . | . | . | -0.4
CCn1cnc2c1c(=O)n(Cc1nnc3n1-c1ccccc1SC3)c(=O)n2Cc1ccccc1 | 34.4* | -0.2 | -4.4 | 5.1 | 1.5
SMILES | D2 PAM-1 | D2 PAM-2 | D2 ag-1 | D2 antagonist | D2 ag-2
CCCN1CCC(NC(=O)Nc2cc(Cl)ccc2OC)CC1 | -39.1 | 3.7 | -18.8 | 84.9* | 0.7
COc1ccc(NC(=O)CCOc2ccccc2)c(OC)c1 | 8.3 | 17.6 | -2.7 | 35.9* | -1.3
COC(c1ccccc1)c1nnc(CCC(=O)N2CCCCCCC2)o1 (stereo unspecified) | 7.4 | 2.5 | 1.4 | -16.5 | -1.5
CCN1CCc2c(sc(NC(=O)Nc3ccc(Cl)c(Cl)c3)c2C(N)=O)C1 | -13.3 | -16.1 | 7.4 | 72.5* | 109.4*
Cc1nn(-c2ccc(F)cc2)c(-n2cccc2)c1C(=O)NCCCN1CCN(c2ccccc2F)CC1 | -22.9 | . | . | . | 22.4
Clc1ccc(OCCN2CCCCC2)cc1Cl | -26.0 | -31.3 | -2.0 | 102.9* | 0.4
CCOc1cccc(-c2c(C(=O)N/N=C/c3sccc3C)nnn2-c2nonc2N)c1 | 5.1 | -5.9 | 2.1 | 2.9 | 0.8
OCCCN1CCN(CCOc2ccccc2-c2ccccc2)CC1 | -28.4 | -10.7 | -3.0 | 66.6* | -0.1
CCOC(=O)c1ccc(NC(=O)CC(=O)Nc2ccc3nc4n(c(=O)c3c2)CCCCC4)cc1 | -6.7 | . | . | . | 0.4
COc1ccc(C/C(N)=N/n2cnnc2)cc1Cl | 6.1 | 8.5 | 0.1 | 1.2 | 0.7
O=C(c1ccc(F)cc1)N(Cc1ccco1)C1CCS(=O)(=O)C1 (stereo unspecified) | 1.0 | -14.2 | -0.5 | -16.9 | 2.2
O=C(Cc1ccccc1[N+](=O)[O-])NC1CCN(Cc2ccccc2)CC1 | -28.8 | -5.2 | -2.0 | 48.4* | 1.5
CCC(=O)Nc1sc2c(c1C(N)=O)CCN(Cc1ccccc1)C2 | -3.7 | -12.6 | -4.7 | 38.1* | 54.5*
COc1cc(C(=O)Nc2ccc(C)cc2)c2ccccc2n1 | 3.7 | -1.5 | 1.5 | 1.9 | -0.2
O=C(NCCc1nc2ccccc2n1CCOc1ccc(Cl)cc1)C1CCCCC1 | 11.7 | . | . | . | -0.3
CCCNC(=O)COC(=O)/C=C/c1ccc(C)o1 | -3.0 | -6.1 | -2.6 | 30.3* | 2.2
COc1cc(Br)c(CCNC(=O)c2ccco2)cc1OC | -3.9 | -6.0 | -2.3 | 36.5* | 0.2
C=C(C)c1cccc(C(C)(C)NC(=O)N2CCCC2)c1 | 13.3 | -9.3 | -2.4 | -8.7 | -0.1
Cc1ccc(CNC(=O)CCS(=O)(=O)c2ccc3c(c2)oc(=O)n3C)cc1 | 7.1 | 3.6 | 2.2 | 30.3* | -1.0
CCOC(=O)C1=C(C)N=C2SC(C)C(=O)N2C1c1ccc(OC(C)=O)c(OC)c1 (stereo unspecified) | 38.2* | -3.1 | -2.3 | 11.1 | 0.1
CCCCN(CC)C(=O)Cn1nc(C)c2c(C)n(-c3ccccc3)nc2c1=O | -3.2 | . | . | . | 0.0
COc1ccc([N+](=O)[O-])cc1NC(=O)CC(c1ccccc1)c1ccccc1 | . | -0.5 | -2.8 | . | .
O=C(COc1cccc(F)c1)N1c2ccccc2Sc2ccccc21 | 0.4 | 92.9* | ? | -6.7 | 0.1
O=C(NC(=O)N1CCN(c2cccc(Cl)c2)CC1)c1ccc(Cl)cc1 | -17.2 | -28.7 | 5.5 | 56.8* | 4.3
CCn1nnnc1SCC(=O)N1CCCCC1 | 1.6 | -0.6 | -2.7 | -1.6 | 0.3
COc1ccc(NC(=O)CSc2nc(-c3ccc(C)cc3)cc(C(F)(F)F)c2C#N)cc1 | 30.9* | -4.2 | 0.0 | . | .
